Measurements taken from ChEMBL document CHEMBL3988442, “University of Dundee, Small-Polar-MMV Screening Library” (2021).
Screen size: about 48,000 compounds; about 13,000 (27%) showed an effect of 50% or more. The list shows a part of the results.

Tested on: Wolbachia pipientis
Test: Anti-Wolbachia Cell-Based Screen
Assay type: functional
Parameters: scale not given: in the data most compounds retested in dose-response had high values
Details: 5 µM

Compound | Percent Effect [%]
COc1ccc(-c2cc(CC3(NCc4ccc(C)o4)COC3)no2)cc1 | 0
O=C(Cn1ccc2ccc(Cl)cc21)/N=c1\[nH]nc(C2CCCO2)s1 (stereo not given) | 134.6
O=C(c1ncn2c1CNS(=O)(=O)c1ccccc1-2)N1CCCCCC1 | -12.52
Cc1cnn(CCNCc2nnc(-c3occc3C)o2)c1 | 122.9
O=c1[nH]c(CCN2CCCC(Cn3cncn3)C2)nc2ccccc12 (stereo not given) | 2.487
CC(NC(=O)CN1C=Nc2ccccc2S1(=O)=O)C1CC1 (stereo not given) | 22.51
CNC(=O)COc1ccccc1CNC1CCc2nc(C)nn2C1 (stereo not given) | -0.6489
CCOCC1CN(S(=O)(=O)c2cccc(C)c2)Cc2nccn2C1 (stereo not given) | 102.9
Cc1cc(=O)n(CC(=O)NCC2CCCO2)c(-c2cccc(Cl)c2)n1 (stereo not given) | 14.67
CC(C)NC(=O)c1ccc2c(c1)C(c1nc[nH]n1)CN2C (stereo not given) | -2.409
Cc1oncc1C(=O)N1CCC2(C1)CN(c1cccnc1)C(=O)CN2C (stereo not given) | -7.65
O=C(c1ccc2c(c1)CCCC2)N1CCOCC1c1ncon1 (stereo not given) | 4.25
COc1ccc(C(CC(=O)O)NC(=O)c2cc(C)on2)cc1 (stereo not given) | 2.487
CC(C)Nc1nc2c(s1)C(=O)CN(C)C2 | 130.6
CSC(C)C(=O)N1CCCN(Cc2cscn2)CC1 (stereo not given) | -14.88
O=C(O)[C@@H]1CCN(C(=O)Cc2ccccn2)[C@@H]1c1ccc(F)cc1 | 124
CC(C)Oc1ncc(C(=O)N2CCC(NC(=O)C3CC3)CC2)cc1Cl | -2.3
O=C(O)C1(n2cccn2)CCN(c2nc(-c3ccccc3)no2)CC1 | -0.7442
CC(SCCS(C)(=O)=O)c1nc(Cc2ccccc2)no1 (stereo not given) | -6.547
NC(=O)NC(CC(=O)NCCc1cccc(F)c1)c1ccccc1 (stereo not given) | -0.165
COc1ncccc1CN1C[C@@H]2C[C@@H](C(=O)NCC3CC3)N(C)[C@@H]2C1 | 96.26
COC(=O)c1cccc2nc([C@H]3CCN(Cc4ccccc4F)C3)oc12 | 4.5
Cc1nnc(NCC(c2ccco2)N2CCCCC2)c(C#N)c1C (stereo not given) | -2.88
Cc1ncc(CN2CCCC(O)(c3ccc(F)cc3)CC2)n1C.O=C(O)CC(O)(CC(=O)O)C(=O)O (stereo not given) | 96.51

Compound | Percent Effect [%]
O=C(CC1CCN(c2cccnn2)CC1)NCCO | 94.51
Cn1nccc1-c1ncc2c(c1C(=O)O)CCN(Cc1ccncc1)C2.O=C(O)C(F)(F)F.O=C(O)C(F)(F)F | -6.643
CCOC(=O)CCNC(=O)N1CCN(c2nc3ccccc3n2C)CC1 | -6.682
Cc1ccc(C(=O)NC2CCOc3ccccc32)cc1S(C)(=O)=O (stereo not given) | 118
O=c1[nH]c(CN(Cc2ccco2)C2CCCC2)nc2ccccc12 | 5.367
CCc1n[nH]c(C2CN(C(=O)c3ccc(Cl)cn3)CCO2)n1 (stereo not given) | 105.2
c1ccc(Cc2noc(CNC3CCc4ncnn4C3)n2)cc1 (stereo not given) | -0.1669
CC(C)n1[nH]c(=O)c2c1NC(=O)CSC2C1CCCCC1 (stereo not given) | -15.8
Cn1cccc1C(=O)OCCNC(=O)c1ccccc1 | -6.195
CCO[C@H]1CC[C@H]2[C@H]1OCCN2C(=O)COc1ccccc1 | 74.73
CCN(C(=O)CNC1CCc2ncnn2C1)C1=CCCCC1 (stereo not given) | -6.833
COCCN1CC2(CCCN(Cc3cc(=O)c(OC)co3)C2)CCC1=O (stereo not given) | 3.181
Cc1ccc2cc(CN(C)Cc3ncc[nH]3)c(=O)[nH]c2c1 | -0.6566
CC(C)c1nc(CN(C)C2CCN(Cc3nnc(C4CC4)o3)C2)no1 (stereo not given) | 123.9
CCC[C@H]1CN(CCS(C)(=O)=O)C[C@@H]1NC(=O)c1cccnn1 | 3.679
CCc1noc(CC)c1CNC(=O)Nc1cccc([S+](C)[O-])c1 (stereo not given) | -9.563
CCOCc1nn(CC2CC2)c2c1CN(C(=O)c1ccno1)CC2 | 13.02
c1ccc(CN2CCOC[C@H]2c2nc(-c3ccncc3)c[nH]2)nc1 | -4.896
Cn1ccnc1CN1CCOC[C@H]1c1nc(C(C)(C)C)co1 | -3.783
Cc1ccc(N2CCC3(CN(Cc4ccncc4)CCC3(F)F)C2)nn1.O=C(O)C(F)(F)F.O=C(O)C(F)(F)F (stereo not given) | 101.6
CC(=O)N1CCC1c1cc(NC2CCOCC2)nc(C)n1 (stereo not given) | 79.3
N#Cc1ccc(C(=O)N2CCCSCC2CN2CCCC2)cc1 (stereo not given) | 107.8
Cc1nn(C)c(C)c1NC(=O)CN1CCc2c(nc(C(C)C)n2C)C1 | -19.45
Cc1noc(C)c1C(=O)NCc1ccnc(OCC(F)(F)F)c1 | -2.057

Compound | Percent Effect [%]
O=C(CCc1cccs1)N1CCC(Nc2cccnn2)CC1 | -8.369
CCn1ncnc1CN1CCC(CNC(=O)c2cccnc2O)C1 (stereo not given) | 102.6
CCOC(=O)CC1CCCCN1C(=O)c1cc(C)on1 (stereo not given) | 7.011
O=C(NCc1cn2c(n1)CN(Cc1ccncc1)CC2)C1CCC1.O=C(O)C(F)(F)F.O=C(O)C(F)(F)F | -6.264
O=c1cc(Cn2ccnc2)nc2n1CCCN(CC1CCOCC1)C2 | -2.581
O=C1N[C@@H]2CCN(C(=O)c3ccccc3)[C@@H]2C(=O)N1c1ccc(F)cc1 | 9.769
CC(C)C(=O)NC1CCCN(C(=O)c2ccccc2O)C1 (stereo not given) | 105
CCOCC(=O)N1C[C@@H](NC(C)=O)[C@H](c2ccc(OC)cc2)C1 | 0.296
Cc1ccoc1-c1nnc(CN2CCn3c(nnc3C3CC3)C2)o1 | 8.401
CC(=O)N1CCCCCC1C1CCN(Cc2nc(C3CC3)no2)CC1 (stereo not given) | -6.899
CN(C)c1ncccc1CNC(=O)N1CCCC1CN1CCCCC1 (stereo not given) | 7.687
Cc1nc[nH]c1CN1CCOC(c2ccc(Cl)c(Cl)c2)C1 (stereo not given) | 1.288
Cc1cccc(CN2CCC3(CCCN(C(=O)c4ccoc4)C3)C2=O)n1.O=C(O)C(F)(F)F (stereo not given) | 1.474
O=C(NCCCn1ccnn1)C1CCCN(C2CCCC2)C1 (stereo not given) | 9.707
CN1C(=O)CC(C(=O)O)C12CCN(Cc1ccc(Cl)c(F)c1)CC2 (stereo not given) | -9.63
Cc1ccc(C(CNCc2cnn(C(C)C)c2)N2CCOCC2)s1 (stereo not given) | 14.4
CN1CCC2(Cc3ccccc3CN(C(=O)c3ccc(Cl)cc3)C2)C1 (stereo not given) | 111.1
Cc1cnc(N2C[C@@H]3CCN(CC(=O)N(C)C)C(=O)[C@H]3C2)nc1.O=C(O)C(F)(F)F | -29.89
CC(C)Oc1cccc(F)c1C(C(=O)O)N(C)Cc1ccon1 (stereo not given) | -4.815
CCOC(=O)C1CCCN(Cc2c[nH]nc2-c2cc3ccccc3o2)C1 (stereo not given) | -24.88
CC1(C(=O)NCCc2ccc(F)cc2)CCOCC1 | 104.4
CCOC(C)C(=O)NCc1cccc(CN2CCCCCC2)c1 (stereo not given) | 0.5451
NC(=O)CN1CCCN(C(=O)c2ccn(-c3ccc(F)cc3)n2)CC1 | 9.69
CCN(Cc1cccc(F)c1)S(=O)(=O)N1CCOCC1 | -36.14

Compound | Percent Effect [%]
O=C(NCc1ccc2nonc2c1)C1CCN(C(=O)C2CCC2)CC1 | 6.946
CC(C1CCN(Cc2c(Cl)cncc2Cl)CC1)N1CCOCC1 (stereo not given) | 1.146
CCC(C)N1CCc2nc(N3CCCC3)nc(NC(C)C)c2C1 (stereo not given) | 120.2
CCn1nccc1C(=O)N1CCCCC1CCc1ccc(O)cc1 (stereo not given) | 1.71
Cn1nc(C(=O)N2CCSCC2)cc1NC(=O)c1ccccc1 | 96.7
CNC(=O)[C@@H]1C[C@@H]2CCN(Cc3ccoc3)C[C@H]2O1 | 103.1
N#Cc1cn(C2CC2)c(=O)n(Cc2noc(-c3cccs3)n2)c1=O | 11.53
CN(C)CCOCc1cncc2c1CCN(C(=O)c1cscn1)C2 | 84.03
CN(C)CCCNc1ncnc2cccc(F)c12 | -15.41
O=C(c1coc(CN2CCN(c3ccccc3F)CC2)n1)N1CC=CC1 | -19.74
CC(C)c1noc(CCCC(=O)NC2CCS(=O)(=O)C2)n1 (stereo not given) | 7.76
Cc1cc(-c2nn3c(C4CC4)nnc3s2)on1 | 189.6
O=C(c1ccccc1)N(CC1CC1)c1cccnc1 | 119.1
CN(Cc1nccs1)C1CCN(c2ncccn2)CC1 | -5.116
COc1ccc(OCCCNC(=O)NCc2csc(C)n2)cc1 | -1.518
CCC(=O)NC1CCCN(Cc2ccc(-n3ccnc3)cc2)C1 (stereo not given) | 12
c1csc(-c2nc(CNC3CCc4ncnn4C3)co2)c1 (stereo not given) | -0.5039
Cc1cccnc1CN1CCN(C[C@]2(O)CCCN3CCCC[C@@H]32)CC1 | 4.951
COCc1noc(CN2CCC3(CC2)[C@H](O)C[C@@H]3OC)n1 | 101.4
CC(=O)N1CCC2(CC1)CN(C(=O)c1ccc3c(c1)OCO3)C2 | -7.452
CN(C)CCOCc1nnc2n1CCN(Cc1ccco1)CC2.O=C(O)C(F)(F)F.O=C(O)C(F)(F)F | 99.11
O=C1CO[C@H]2CN(C3CCOCC3)C[C@H]2N1Cc1ccc(F)cc1 | 15.12
Cc1ccc(CS(=O)(=O)N2CC[C@H]3[C@H]2CCN3C)cc1 | 6.881
